# Pf Dd2 growth: inhibitors of Plasmodium falciparum Dd2 growth; P. falciparum Dd2 growth, SYBR Green, 72 h; Potency, µM (titrated, usually from 28.9 µM), hits mostly inhibitors; hit rate 4.3% among 120,000; AID 1347417; active means well fitted inhibition curve with a large enough effect; further: nearly all actives have a fitted effect of over 65% in size
#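 Infected erythrocytes (Dd2, 0.3% parasitemia, 2.5% hematocrit final) are added to compound in RPMI-1640/Albumax II medium, grown 72 h at 37C in low oxygen, then lysed with saponin/Triton-X containing SYBR Green and read by fluorescence.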
# Numbers stand for hits; i = inactive; [ ] = another dose, or the depositor's remark. Many of the other results were omitted from the sample, so hits are more common in it than they were.
SMILES,Pf Dd2 growth
CC(C)N1CCC(N2CCCC(N3CCN(c4cccc(C(F)(F)F)c4)CC3)C2)CC1 (centres undefined),14.1µM
CCOc1ccc(CC(=O)N2CCCN(c3cc(-c4ccc(F)cc4)[nH]n3)CC2)cc1OCC,i
COC[C@H]1CCCN1C(=O)C[C@@H]1O[C@H](CNC(=O)c2ccccc2)[C@@H](O)[C@H]1O,i
COc1cccc(CN2CCCC3(CCN(C(=O)CNC(N)=O)C3)C2=O)c1OC (centres undefined),i
c1ccc(CC2=NOC3(CCN(Cc4ccccc4)C3)C2)cc1 (centres undefined),4.5µM
Oc1cc(-c2cccc(Cl)c2)cc2c1OCCN(c1cc(C3CC3)ncn1)C2,i
O=C(NCc1ccco1)[C@@H]1Cc2nc[nH]c2CN1Cc1ccc(C(F)(F)F)cc1,i
O=C1OC2(CN1CC1CCOCC1)CN(c1ccccc1-c1ccccc1)C2,i
COc1ccc(OC)c(NC(=O)CSc2ccc(-c3cccs3)nn2)c1,i[5.79 µM]
CCC1=C(C(=O)OC)C(c2ccccc2)N2C(CC(=O)NCCc3cccs3)=CSC2=N1 (centres undefined),i
CCCNC(=O)CC1CCCN(c2cnn(C)c(=O)c2)C1 (centres undefined),i
CC(C)c1noc(-c2cn(C3CCCN(C(=O)c4ccncc4)C3)nn2)n1 (centres undefined),i
CC(C)OCCCNC(=O)CCCn1c(SCC(=O)c2ccc(F)cc2)nc2c(sc3ccccc32)c1=O,i
CCn1c(C2CCN(C(=O)[C@@H](N)Cc3cnc[nH]3)CC2)nn(C)c1=O,i
COCCC1(C(=O)O)CCN(c2ccnc3c(C(F)(F)F)cccc23)CC1,i
Cn1cc(C(=O)NCC2CN(C(=O)c3ccccc3)CC23CN(c2ccccc2)C3)cn1 (centres undefined),i
COc1cccc(CCNC(=O)c2c(C)noc2-c2ccc3c(c2)OCO3)c1,i
CCOc1ccc(-c2cn3c(n2)sc2cc(C(=O)NCCCN4CCCCCC4)ccc23)cc1,2.2µM
Cc1cc2c(n1-c1ccc(C(=O)NCc3cccc(Br)c3)cc1)CCC(C)C2 (centres undefined),11.2µM
CC(C)(C)c1coc([C@@H]2COCCN2Cc2ccccc2)n1,i
O=C(CSc1nnc(-c2ccc([N+](=O)[O-])cc2)o1)Nc1ccccc1,i
CN1C(=O)C(CC(=O)NC2CCCCC2)=C2CCCCC21 (centres undefined),i
Cc1cc(C)cc(OCC(=O)NCC(c2ccc(Cl)cc2)N2CCCCC2)c1 (centres undefined),11µM
COc1ccc(NC(=O)Cn2ccn3nc4c(c3c2=O)CCCCC4)cc1Cl,i
CC(C)Nc1ccnc(N2CCN(Cc3ccccc3F)C(CCO)C2)n1 (centres undefined),i
SMILES,Pf Dd2 growth
CCCCN1CC(c2nc3ccccc3n2CCCCOc2ccccc2C)CC1=O (centres undefined),10µM
CC(C)NC(=O)N1CC2ON=C(C(=O)N3CCCC3)C2C1 (centres undefined),i
CN1CCC(NC(=O)Cc2c[nH]c3ncc(-c4ccccc4)cc23)CC1,i
CCCOc1ccccc1C(C)Nc1nc(-c2cccnc2)nc2c1CNC2 (centres undefined),11.2µM
CC(=O)Nc1ccc(S(=O)(=O)NC[C@@H]2C=C(C)[C@H](CC(=O)O)C[C@H]2C(C)C)cc1,i
CCn1c(SCC(=O)c2ccc([N+](=O)[O-])cc2)nnc1-c1ccc(Cl)cc1,i
COCCOc1ccc2c(n1)CCN(C(=O)NC1CCCC1)C2,i
Cc1noc(-c2cn(C3CCN(C(=O)c4cccn4C)C3)nn2)n1 (centres undefined),i
CC(=O)N1CCCC(c2nn(C)c(=O)n2C(C)C)C1 (centres undefined),i
O=C(NCc1cccc(F)c1)N1CCCC(Cn2cnc3cccnc32)C1 (centres undefined),i
CNc1ccc(C(=O)N2CCC3(CCCNC3)C2)cc1 (centres undefined),i
COc1ccc(Cn2c(=O)c3oc4ccccc4c3n(Cc3cccc(F)c3)c2=O)cc1,i
Cn1cc(CNCC2(COc3ccc(C(F)(F)F)cn3)C[C@@H](O)[C@@H](O)C2)cn1 (some centres undefined),i
CN(CC(=O)N1CCC(Cc2nc(C3CCOCC3)no2)CC1)S(=O)(=O)c1cnc[nH]1,i
Cc1cc(CNC(=O)C2CC(=O)N(c3ccc(C(C)C)cc3)C2)no1 (centres undefined),i
CCc1cc(=O)n(CC(=O)Nc2ccc3c(c2)OCO3)c(-c2cccc(F)c2)n1,i
O=C(CCC[C@@H]1[C@H]2CCCN3CCC[C@@H](CN1Cc1cccnc1)[C@@H]23)Nc1ccncc1,i
CC(=O)N1CCC(NC[C@H]2O[C@H](Cc3cc(COc4ccccc4)on3)CC[C@@H]2O)CC1,i
CCN(CC)C(=O)C[C@@H]1CCNC[C@@H]1Cc1cc(-c2ccc(C(C)(C)C)cc2)on1,4.5µM

# Compound activity (PubChem)
